This is a sample that favours compounds with a hit; in the whole collection about 2.2% have one here.
Myeloid diff MLP: promotes myeloid progenitor differentiation; ER-HoxA9 myeloid progenitors, lysozyme-GFP differentiation, flow cytometry; calls only at 10 µM; 360,000 tested, 1% active; AID 624256;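 active = normalized GFP-positive differentiation at or above the plate's own cutoff, the solvent-only control mean plus 3 SD; inconclusive = no clear call, values can overlap the other calls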;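 note: cells exposed to compound for four days before flow analysis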
hiPSC survival: hiPSC single-cell survival enhancement; ATPlite luminescence; 100% = ROCK inhibitor wells, 0% = DMSO; survival enhancement, % at 20 µM; 360,000 tested, 0.044% active; in the data active = survival enhancement above about 18%;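 note: cells exposed to compounds for 16 hours before the ATP read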
MIN6 prolif-1: inducers of beta-cell replication in MIN6 cells; MIN6 cells proliferation, ATPlite luminescence, 48 h; cells starved in 0.2% serum; 100% = growth in 10% serum; proliferation, % at 10 µM; 330,000 tested, 0.29% active; AID 2380;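 active = compounds whose signal lies at least 3.5 SD above the mean of all wells on their plate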;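 note: 0% = DMSO-treated cells in low-serum medium and 100% = 10% serum control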
H9c2 protect: myocardial damage modulation in H9c2 cells | protection from H2O2 cell death, % at 20 µM | AID 588492 | H9c2 cardiomyocytes, H2O2 injury protection, ATPLite, 2 h | 360,000 tested, 0.63% active;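 active = compounds giving at least 50% protection of heart cells from peroxide-induced death in the single-dose screen, raw or plate-pattern-corrected value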;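 note: 0% = DMSO wells with peroxide and 100% = DMSO wells without peroxide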
ABCB6 inh 2: blocks the human ABCB6 transporter; Q9NP58; K562-ABCB6 porphyrin accumulation, flow cytometry, 1 h; active compounds read low; fluorescence ratio to DMSO, % at 10 µM; 360,000 tested, 0.19% active; AID 602162;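 active = fluorescence ratio to DMSO below 75%, the collection mean minus 3 SD; inconclusive = too few cells collected in the well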;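 note: signal is porphyrin accumulated inside mitochondria; 100% equals median channel fluorescence of DMSO control wells; lower ratio means ABCB6 inhibition with less porphyrin fluorescence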
MIN6 prolif-2: MIN6 beta-cell replication induction, confirmed | shares compounds with MIN6 prolif-1 | proliferation increase, % at 50 µM | AID 463095 | 920 tested, under 10 active | MIN6 beta-cell proliferation, ATPlite luminescence, 48 h; cells kept in 0.2% serum; scaled between 0.2% and 10% serum;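 active = proliferation increase above 40% at any of the four tested concentrations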
* = called active by the depositor; i = inactive; ? = inconclusive; . = no result shown; + = active, no number.

SMILES	Myeloid diff MLP	hiPSC survival	MIN6 prolif-1	H9c2 protect	ABCB6 inh 2	others
O=C(NCCC1CCCCN1S(=O)(=O)c1ccccc1)C(=O)NC1CC1 (configuration not stated)	i	0	12*	2	100	MIN6 prolif-2=-1
Cn1nc(C(=O)N2CCN(c3ccc(Cl)cc3)CC2)c2c1-c1ccccc1S(=O)(=O)C2	i	0	-2	1	91
O=C(c1ccccc1)N(CCO)Cc1cc2cc3c(cc2[nH]c1=O)OCCO3	i	-1	-2	-5	94
COc1ccc(/C=C/C(=O)C(C)(C)C)cc1OC	i	0	6.6*	7	89	MIN6 prolif-2=1
Cc1ccccc1C(=O)NNC(=S)NC(=O)c1cccnc1	i	-1	-3	15	95
O=C1CCN(Cc2ccc(Br)cc2)CCN1CCO	i	-1	-1	4	97
Cc1ccsc1/C=N/NC(=O)CNC(=O)c1cccc([N+](=O)[O-])c1C	i	0	8.1*	-7	97	MIN6 prolif-2=-2
COC(=O)c1ccsc1NC(=O)c1ccco1	i	0	11*	3	102	MIN6 prolif-2=6
Brc1cccc(OCCCN2CCCCCC2)c1	i	0	-2	7	102
COc1ccc(OC)c(S(=O)(=O)Nc2ccc3c(c2)N(C(C)=O)CCC3)c1	i	0	-3	-4	103
CCCN1Cc2cccc(C(=O)Nc3ccc4c(c3)OCO4)c2C1=O	i	4	11*	13	88	MIN6 prolif-2=0
COc1ccc(C(CCNCc2ccc(F)cc2)c2ccc(F)cc2)cc1 (configuration not stated)	i	-3	-6	-15	91
Cc1sc2nc(COC(=O)c3cccc(S(=O)(=O)N(C)c4ccccc4)c3)[nH]c(=O)c2c1C	+	-1	-3	-2	125
Cc1ccc(OC(C)C(=O)Nc2ccc3c(c2)n(C)c(=O)n3C)cc1C (configuration not stated)	i	0	7.8*	1	100	MIN6 prolif-2=0
COc1ccc(-c2oc(=O)c3cc(OC)c(OC)cc3c2C#CCCCO)cc1	?	-2	0	39	94
Cc1ccc2c(CN3CCC(C)CC3)cc(=O)oc2c1C	i	-1	2	4	105
COc1ccc(CCNC(=O)CN2c3cccc4cccc(c34)S2(=O)=O)cc1	i	0	13*	2	93	MIN6 prolif-2=5
CCOC(=O)C1=C(O)c2ccccc2C(=O)/C1=C\c1ccc(CC)cc1	+	-1	.	-19	905
Cn1nc(OC(=O)Nc2cccc(Cl)c2)cc1C(F)(F)F	i	2	-5	-25	98
Cc1ccccc1C1c2[nH]c3ccccc3c2C[C@H]2C(=O)N(c3ccccc3C(=O)NCCN3CCOCC3)C(=O)N12 (some centres not stated)	i	-3	-3	29	107
O=c1c2ccccc2c(C=Nc2ccc(S(=O)(=O)Nc3ncccn3)cc2)c(O)n1-c1cccc(Cl)c1	.	.	-5	.	.
Cc1ccc(S(=O)(=O)CCc2nnc(NC(=O)c3cnccn3)s2)cc1	i	-2	-2	8	98
CC(C)Nc1nc(NC(C)(C)C)nc(Oc2ccc(=O)n(-c3ccccc3)n2)n1	i	-1	7.5*	-2	102	MIN6 prolif-2=-6
CCOc1ccc(NC(=O)CN(C)C(=O)c2cc(S(=O)(=O)N3CCCCC3)ccc2C)cc1OCC	i	0	12*	2	100	MIN6 prolif-2=5
COc1ccccc1CCC(=O)Nc1ccc(S(=O)(=O)Nc2nccs2)cc1	i	0	13*	1	92	MIN6 prolif-2=1
SMILES	Myeloid diff MLP	hiPSC survival	MIN6 prolif-1	H9c2 protect	ABCB6 inh 2	others
O=C(Nc1nc2c(F)cccc2s1)C1CC1	i	-2	1	-11	86
O=S(=O)(Nc1ccc(N=Nc2ccc(O)c3ccccc23)cc1)c1ccccc1	i	-1	-3	-8	145
COc1ccc(CN2CCCC(C(=O)Nc3cccc(-n4cccn4)c3)C2)cc1 (configuration not stated)	i	0	1	-4	99
COc1ccc2[nH]c(=O)c(CN(C)C(=O)c3ccncc3)cc2c1	i	-2	0	-2	94
Cc1ccc(S(=O)(=O)CCC(=O)Nc2nc3c(s2)CCCC3)cc1	i	4	-5	3	99
CCOC(=O)C1=C(COC(=O)c2sccc2C)NC(=O)NC1C (configuration not stated)	i	2	11*	0	99	MIN6 prolif-2=4
CN1CC(=O)N(C)c2nc(Br)n(C)c2C1=O	i	0	-1	6	101
C/C(=N\NC(=O)c1ccccn1)C12CC3CC(CC(C3)C1)C2	i	-3	6.6*	-6	96	MIN6 prolif-2=-5
O=C(NCc1ccco1)c1c(O)c2cccc3c2n(c1=O)CCC3	i	0	8.8*	-9	99	MIN6 prolif-2=0
Fc1cccc(-c2cc3nc(-c4ccccc4)cc(N4CCC5(CC4)OCCO5)n3n2)c1	i	-4	-4	4	94
CC(=O)c1ccc(OCC(=O)OCC(=O)N(CC(C)C)c2c(N)n(Cc3ccccc3)c(=O)[nH]c2=O)cc1	i	1	2	2	100
CN(C)S(=O)(=O)c1ccccc1N=C=S	i	0	1	5	89
Cc1cc(=O)n2[nH]c(SCc3ccccc3)nc2n1	i	-1	8.3*	6	91	MIN6 prolif-2=-1
Cc1cnc(C(=O)OCC(=O)N2c3ccccc3NC(=O)C2(C)C)cn1	i	-2	2	-3	100
CCOC(=O)C1=C(COC(=O)/C=C/c2ccccc2)NC(=O)NC1C (configuration not stated)	i	0	12*	32	101	MIN6 prolif-2=5
COc1ccccc1N1CCN(C(=O)c2cc3c(=O)n4ccccc4nc3s2)CC1	i	0	13*	17	94	MIN6 prolif-2=3
CC(=O)Oc1ccc(/C=N/NC2=NS(=O)(=O)c3ccccc32)cc1	i	0	-2	9	96
O=C(Oc1ccc2ccccc2c1)c1cncc(Br)c1	i	-2	-4	-10	100
C/C(CC(=O)Nc1cc(C)ccn1)=N\NC(=O)c1cccc(F)c1	+	0	9	1	97
O=C(O)c1ccccc1SC1CC(=O)N(C2CCCCC2)C1=O (configuration not stated)	i	2	9.9*	2	100	MIN6 prolif-2=-6
CCn1nc(NC(=O)c2cccs2)c2cc3ccccc3nc21	i	0	8.2*	24	99	MIN6 prolif-2=-6
COCCn1c(SCCCc2ccccc2)nc2c1c(=O)[nH]c(=O)n2C	i	-1	5.5*	-6	97	MIN6 prolif-2=-5
CNC(=S)N(CCc1c(C)[nH]c2ccc(C)cc12)Cc1cccnc1	i	0	13*	0	104	MIN6 prolif-2=-4
